40 compounds from PubChem BioAssay (NCI) can be followed below.

Each structure is given as a SMILES string. The panel holds about 83,000 compounds, 20% with a hit somewhere; the sample as a whole holds those more often.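 96-well plates, one dose, 48 hours. Percent growth reported; active if below 10.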 Calls of active or inactive are those of the source.

The test deals with SNB-19 CNS. Put plainly: NCI-60 one-dose screen, 48 h (100 = growth as untreated, 0 = no growth, -100 = all killed). Particulars: 10 µM unless noted. The method, then: Growth inhibition of the SNB-19 human tumor cell line is measured as a screen for anti-cancer activity. Cells are grown in 96 well plates and exposed to the test compound for 48 hours. Compounds are tested at a single concentration, which is 10^-5 M for most compounds. The reported endpoint is percent growth (GI% or GIPRCNT), where numbers from 0 - 100% represent growth inhibition, and numbers from -100% - 0 represent cell death. For example, a value of 40 represents 60% growth inhibition. A value of 0 means no net growth occurred over the course of the experiment. A value of -40 indicates 40% of cells at the beginning of the experiment died by the end of the experiment. A value of -100 means all cells are dead at the end of the experiment.
NCI-60 Human Tumor Cell Lines Screen was performed using the standard one-dose NCI protocol, which is described in more detail at https://dtp.cancer.gov/discovery_development/nci-60/default.htm.
Compounds with GIPRCNT values below 10 were considered active. Activity score was based on GIPRCNT using the following formula: […]
Score is 0 for GIPRCNT values of 100 or above, 50 for GIPRCNT values of 0, and 100 for GIPRCNT values of -100.
Turning to `Cc1cccc(C(=O)O)n1`, the growth was 97.6% (inactive). For `CCc1oc2ccccc2c1C(=O)c1cc(I)c(O)c(I)c1`, the growth was 54.2% (inactive). For `C#CC[C@@H]1C[C@]2(C)[C@H]3CC[C@@H]4[C@H]5C(C(=C)C)CC[C@]5(C(=O)NCCCN5CCN(CCCN)CC5)CC[C@@]4(C)[C@]3(C)CC[C@H]2C(C)(C)[C@H]1OC(C)=O` (stereo not given in full) the value was -8.5% (active). Consider `c1ccc2c(Cc3csc4ccccc34)csc2c1`, for which the growth was 90.4% (inactive). For `C#CC[C@@H]1C[C@]2(C)[C@H]3CC=C4[C@H]5[C@@H](C)[C@H](C)CC[C@]5(C(=O)NCCCCN)CC[C@@]4(C)[C@]3(C)CC[C@H]2C(C)(C)[C@H]1OC(C)=O` the value was 73.9% (inactive); for `CC1=C(C(=O)Nc2ccc(F)cc2)C(c2ccccc2)C2=C(CC(C)(C)CC2=O)N1` (stereo not given), 87.4% (inactive).

Consider `Nc1c(C(=O)c2ccc(Br)cc2)sc2nc3c(cc12)CCCC3`, for which the growth is 97.3% (inactive).

Consider `OC(c1cc2cc(Cl)ccc2c2cc(C(F)(F)F)ccc12)C1CCCCN1` (stereo not given), for which the growth is -68.6% (active). To `CCCCCCCCCCCC1=NC(C)(C)CN1C(C)(C)CO` belongs 114% (inactive); to `CC(C)CC(NC(=O)OCC1c2ccccc2-c2ccccc21)C(=O)O` (stereo not given), 99.1% (inactive); to `c1ccc(C(Nc2ccccn2)(c2ccccc2)c2ccccc2)cc1`, 77.5% (inactive). To `COc1cc2nccc(Oc3ccc(NC(=O)C4(C(=O)Nc5ccc(F)cc5)CC4)cc3)c2cc1O` belongs 82% (inactive).

Take `COc1cc(NC(C)CCCN)c2ncccc2c1Oc1ccc(Cl)cc1` (stereo not given): the growth was 91% (inactive). As for `CCOC(=O)c1ccc(N(CCC(=O)O)C(C)=O)cc1`, the growth was 106% (inactive). For `COc1cc(-c2n/c(=C\c3c(O)[nH]c4cc(Cl)ccc34)cc3c2=Nc2ccccc2-3)cc(OC)c1OC` the value was 63.9% (inactive); for `CCCOC(=O)C1c2cc3c(cc2CC(C)C1C(=O)OCCC)OCO3` (stereo not given), 98.9% (inactive).

With `CN1CCN(Cc2ccc(NC(=O)c3cncc(C#Cc4ccc(N)nc4)c3)cc2C(F)(F)F)CC1`, the growth was 37.2% (inactive). For the compound `COc1cc(C2=NOC(c3cc(OC)c(OC)c(OC)c3)C2)ccc1OCCCCOc1cc2c(cc1OC)C(=O)N1CCC[C@H]1C=N2` (stereo not given in full), the growth was -9.51% (active). For `COc1cccc(CC(C)=C(c2ccc(OCCCN(C)C)cc2)c2ccc(OCCCN(C)C)cc2)c1` the value was -72.1% (active); for `CC(C)NC(=O)OCC#CCOC(=O)NC(C)C`, 97.5% (inactive).

With `O=C(Nc1ccc(Oc2ccc(Nc3nc4ccccc4s3)cc2)cc1)Nc1ccc(Cl)c(C(F)(F)F)c1`, the growth is 22.5% (inactive). For `CCOC(=O)Nc1ccc2nc(-c3cscn3)[nH]c2c1` the value was 63.2% (inactive). For `CCOc1cccc(/C=N/NC(=O)Cc2ccc(Nc3ccnc(C(F)(F)F)c3)cc2)c1O` the value was 28% (inactive); for `Clc1ccc2c(c1)-c1ccccc1C1=NCCN12`, 41.6% (inactive); for `CC(=O)c1c(C)nc(-c2cc(C)cc(Cl)c2)nc1-c1cccc(Oc2ccccc2)c1`, 79.3% (inactive). In the case of `CCCCNCCC(O)c1cc2ccc(C(F)(F)F)cc2c2cc(C(F)(F)F)ccc12` (stereo not given), the growth was -76.6% (active). As to `CCN(CC)C(Cl)=Nc1ccc(Cl)cc1`, the growth is 95.5% (inactive).

`CCC1CCc2nc3sc(C(=O)Nc4cccc(F)c4)c(N)c3cc2C1` (stereo not given): the growth was 76.9% (inactive). As to `O=C(CN1CCN(c2ccccc2)CC1)N1CCN(c2nnc(-c3ccc(Cl)cc3)c(-c3ccc(Cl)cc3)n2)CC1`, the growth was 82.1% (inactive). For `c1ccc2c(c1)cnc1ccccc12`, the growth is 99.2% (inactive). To `Cc1ccc(N=CNN=C(N)N)cc1` belongs 105% (inactive).

On to `CCCCN(CCCC)CCC(O)c1cc2ccc(C(F)(F)F)cc2c2cc(C(F)(F)F)ccc12` (stereo not given), for which the growth was 72.6% (inactive). For `c1ccc(C(CC2=NCCCN2)c2ccccc2)cc1` the value was 107% (inactive); for `C#CC[C@@H]1C[C@]2(C)[C@H]3CC=C4[C@H]5CC(C)(C)CC[C@]5(C(=O)NCCCCN)CC[C@@]4(C)[C@]3(C)CC[C@H]2C(C)(C)[C@H]1OC(C)=O`, 6.48% (active); for `CCOC(=O)NNc1cccc(Cl)c1`, 98% (inactive). For `COc1ccc(/C=C/C(=O)c2ccc(NC(=O)CSc3nnc(-c4ccc(OC)cc4)n3-c3ccccc3)cc2)cc1` the value was 94.1% (inactive); for `Cc1nc([C@H]2CC[C@H]3[C@@H]4CCC5=CC(=O)CC[C@]5(C)[C@H]4CC[C@]23C)cs1`, 91.3% (inactive); for `O=C(/C=C/c1ccccc1)n1c(-c2ccccc2)nc2ccccc21`, 94.7% (inactive).

With `CCN(CC)CCCC(C)Nc1cnc(C(=O)Nc2ccc(Cl)c3cccnc23)cn1` (stereo not given), the growth was 49.6% (inactive).

Regarding `CC(C)N1CCN(c2ccncc2S(=O)(=O)N2CCN(C)CC2)CC1`, the growth is 98.7% (inactive).
